Measurements published in PubChem BioAssay (EPA / NIEHS).
Activity calls are given as the source filed them. The calls were made as follows: active = hit-call score of the fitted dose curve at least 0.9, where 1 is the maximum; inactive = score below 0.9.

Target: Cellular tumor antigen p53 (Homo sapiens) (UniProt P04637)
Assay: ATG_p53_CIS: Attagene CIS-FACTORIAL HepG2 Assay for human p53 Transcription Factor (AID 2282994)
Settings: HepG2 p53 cis-element reporter, Attagene mRNA; actives raise or lower the signal
Summary of the method: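 In HepG2 cells, reporter transcription units under cis-regulatory promoters were transiently introduced. Following 24 h treatment, RNA was processed to labelled, digested cDNA fragments read by capillary electrophoresis; fitting was bidirectional versus DMSO.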

Sequence of Cellular tumor antigen p53 (Homo sapiens) (P04637 whole entry, looked up): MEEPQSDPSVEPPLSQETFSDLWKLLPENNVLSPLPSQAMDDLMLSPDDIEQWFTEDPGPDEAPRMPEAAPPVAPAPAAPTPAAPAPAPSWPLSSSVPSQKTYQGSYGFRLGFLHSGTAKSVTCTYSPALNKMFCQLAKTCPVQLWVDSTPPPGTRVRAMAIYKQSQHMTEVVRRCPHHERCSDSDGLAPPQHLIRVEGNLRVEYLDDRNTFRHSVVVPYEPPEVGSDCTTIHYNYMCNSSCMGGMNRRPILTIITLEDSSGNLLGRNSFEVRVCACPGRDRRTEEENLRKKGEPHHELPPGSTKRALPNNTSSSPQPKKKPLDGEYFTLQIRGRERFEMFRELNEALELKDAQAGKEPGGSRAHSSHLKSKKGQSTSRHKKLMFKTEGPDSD

outcome, inactive:
COC(=O)c1cc(Cl)ccc1[N+](=O)[O-], C=C(C)[C@H]1CC=C(C)CC1, CC=CC(F)(F)C(F)(F)C(F)(F)F, CCCOC(=O)CCCCC(=O)OCCC, CCOc1nc(F)cc2nc(S(=O)(=O)Nc3c(Cl)cccc3C(=O)OC)nn12, CC(C)=CCC[C@H](C)CCO, CCCCCCCCC(=O)OCC, NC(=O)C1CO1 (stereo not drawn), C[Si](C)(CCCN)O[Si](C)(C)CCCN, C=C1[C@H]2CC[C@@H]3[C@H]2C(C)(C)CCC[C@]13C, O=C(O)CC(C(=O)O)C(CC(=O)O)C(=O)O (stereo not drawn), CC(C)C(=O)C(C)C, CC(=O)OCCC1CCCCC1, COC(F)(F)C(F)(C(F)(F)F)C(F)(F)F, O=C(/C=C/C=C/c1ccc2c(c1)OCO2)N1CCCCC1, C=CC(C)(C)C, C=C(C)[C@@H]1CCC2=CCC[C@@H](C)[C@]2(C)C1, C=CC(C)(CCC=C(C)C)OC(=O)C(C)C (stereo not drawn), COC(=O)c1sccc1S(N)(=O)=O, Cc1cccc(C(=O)O)c1, CCOC(F)(F)C(F)(F)C(F)(F)C(F)(F)F, O=[N+]([O-])c1ccc(CO)cc1, c1c[nH]cn1, O=S(=O)(O)c1ccccc1C=Cc1ccc(-c2ccc(C=Cc3ccccc3S(=O)(=O)O)cc2)cc1, CC=CC(=O)N(CC)c1ccccc1C, CCC(C)OC(=O)c1ccc(O)cc1 (stereo not drawn), CC1(C)S[C@@H]2[C@H](NC(=O)COc3ccccc3)C(=O)N2[C@H]1C(=O)O, CCO[Si](C)(OCC)OCC, CCCCCCCCCCc1ccccc1, Clc1nc2ccccc2s1, CCN(Cc1cccc(S(=O)(=O)O)c1)c1ccc(C(=C2C=CC(=[N+](CC)Cc3cccc(S(=O)(=O)[O-])c3)C=C2)c2ccccc2)cc1, O=CC1CC1, Cc1ccccc1C, Nc1cccc(C(F)(F)F)c1, Cc1cc(C)c(C)c(C)c1

Read-out: not listed separately
Assay: BSK_3C_TissueFactor: BioMAP Diversity Plus: 3C Assay for Tissue Factor Biomarker Activity (AID 2282997)
Settings: BioMAP 3C HUVEC, tissue factor biomarker readout; actives raise or lower the signal
Summary of the method: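 After a 24 h chemical exposure of primary human umbilical vein endothelial cells, Tissue Factor levels were quantified by ELISA.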

outcome, inactive:
CCOc1nc(F)cc2nc(S(=O)(=O)Nc3c(Cl)cccc3C(=O)OC)nn12, CC(C)C(=O)C(C)C, CCO[Si](C)(OCC)OCC
